Records with an inconclusive call do not appear. Where a call stands in place of a potency, no number is given. Activity calls are given as the source filed them. Unless noted, the call rests on the fitted dose curve.
Columns and labels:
[1] = Nuclear factor erythroid 2-related factor 2/antioxidant responsive element (Nrf2/ARE) small molecule agonists: luciferase reporter gene qHTS assay in human keratinocytes (AID 1919969); further: nearly all actives have a fitted effect of over 35% in size
[2] = target: Gonadotropin-releasing hormone receptor (Homo sapiens) (UniProt P30968); experiment: Human gonadotropin-releasing hormone receptor (GnRHR) small molecule agonists, calcium flux assay in GnRHR-HEK293 cells (AID 1920063); further: nearly all actives have a fitted effect of over 35% in size
Gonadotropin-releasing hormone receptor (Homo sapiens), sequence (P30968 whole entry, looked up): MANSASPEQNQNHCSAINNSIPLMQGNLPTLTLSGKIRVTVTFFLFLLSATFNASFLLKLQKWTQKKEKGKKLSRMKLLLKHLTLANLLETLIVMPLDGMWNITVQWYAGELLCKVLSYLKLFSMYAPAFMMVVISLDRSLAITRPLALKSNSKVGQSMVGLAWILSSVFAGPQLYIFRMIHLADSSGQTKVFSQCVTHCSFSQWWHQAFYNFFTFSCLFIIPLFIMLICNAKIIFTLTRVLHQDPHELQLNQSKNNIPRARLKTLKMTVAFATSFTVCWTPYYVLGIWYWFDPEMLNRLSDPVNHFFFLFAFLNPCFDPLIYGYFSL
How it was run: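 HEK293 cells stably expressing human GnRHR were plated 18 h at 37 °C, loaded with calcium dye 1 h at 37 °C, then given compound in agonist mode; fluorescence (Ex/Em 480/540) read kinetically for 3 min at 1 s intervals.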

[3] = target: KiSS-1 receptor (Homo sapiens) (UniProt Q969F8); experiment: Human kisspeptin (KISS1R) small molecule agonists, calcium flux assay in KISS1R-HEK293 cells (AID 1920064; active means well fitted activation curve with a large enough effect in the repeat runs)
KiSS-1 receptor (Homo sapiens), sequence (Q969F8 whole entry, looked up): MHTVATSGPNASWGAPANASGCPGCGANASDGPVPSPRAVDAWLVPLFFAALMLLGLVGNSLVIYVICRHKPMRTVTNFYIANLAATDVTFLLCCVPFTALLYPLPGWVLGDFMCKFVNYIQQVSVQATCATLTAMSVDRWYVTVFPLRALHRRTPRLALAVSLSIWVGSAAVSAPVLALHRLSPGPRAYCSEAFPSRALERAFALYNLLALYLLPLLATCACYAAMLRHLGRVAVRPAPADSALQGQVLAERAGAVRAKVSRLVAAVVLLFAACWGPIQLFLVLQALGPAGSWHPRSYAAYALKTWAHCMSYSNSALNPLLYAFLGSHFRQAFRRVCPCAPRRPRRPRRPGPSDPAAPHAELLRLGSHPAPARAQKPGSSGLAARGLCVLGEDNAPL
How it was run: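 HEK293 cells stably expressing human KISS1R were plated 18 h at 37 °C, loaded with calcium dye for 1 h at 37 °C, then given compound by pin tool. Fluorescence (Ex/Em 480/540) was read kinetically for 3 min.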

[4] = p53 small molecule agonists, cell-based qHTS assay with human liver microsomes (AID 1963577)
How it was run: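 Fluorescence of the beta-lactamase reporter in p53RE-bla cells, detected with LiveBLAzer substrate (2 h, room temperature, dark), served as the read-out after 16 h compound exposure at 37 C with human liver microsomes and NADPH, each 0.5 mg/mL final.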

[5] = p53 small molecule agonists, cell-based qHTS assay with rat liver microsomes (AID 1963578)
How it was run: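 Cells carrying a p53 response element–beta-lactamase reporter were plated and rested 5 h, then dosed with compound in DMSO plus rat liver microsomes and NADPH, each at 0.5 mg/mL final. After 16 h at 37 C, LiveBLAzer substrate was added for 2 h.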

[6] = p53 small molecule agonists, cell-based qHTS assay with human liver microsomes: qHTS cell viability counter screen (AID 1963579); further: nearly all actives have a fitted effect of over 45% in size
How it was run: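 Cytotoxicity counter screen: p53RE-bla, 4,000 cells/well; 5 h settle, 37 C/5% CO2; cpd + HLM 0.5 mg/mL + NADPH 0.5 mg/mL (final); 16 h, 37 C; CellTiter-Glo, 30 min RT, luminescence.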

[7] = p53 small molecule agonists, cell-based qHTS assay with rat liver microsomes: qHTS cell viability counter screen (AID 1963580); further: nearly all actives have a fitted effect of over 45% in size
How it was run: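 p53RE-bla HCT-116 cells (4,000/well) rested 5 h at 37 C, then given Tox21 compounds in DMSO with rat liver microsomes (0.5 mg/mL final) plus NADPH (0.5 mg/mL final) for 16 h at 37 C. Viability read by CellTiter-Glo luminescence after 30 min at room temperature.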

[8] = p53 small molecule agonists, cell-based qHTS assay: qHTS cell viability counter screen (AID 1963581); further: nearly all actives have a fitted effect of over 45% in size
How it was run: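 p53RE-bla HCT-116 cells were exposed to compounds for 16 h at 37 C; after the beta-lactamase FRET read in the same wells, CellTiter-Glo was added and luminescence (intracellular ATP) read after 30 min at room temperature.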

[9] = p53 small molecule agonists, cell-based qHTS assay (AID 1963582; active means well fitted activation curve with a large enough effect in the signal ratio in the repeat runs, not every such curve was filed as active; the % refers to the signal ratio)
How it was run: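 p53RE-bla beta-lactamase reporter cells rested 5 h at 37 C/5% CO2, then received compounds in DMSO by pin transfer and were incubated 16 h at 37 C. LiveBLAzer B/G FRET substrate was loaded for 2 h at room temperature before fluorescence reading.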

[10] = target: 5-hydroxytryptamine receptor 2A (Homo sapiens) (UniProt P28223); experiment: 5-hydroxytryptamine receptor 2A (HTR2A) small molecule antagonists, cell-based qHTS assay (AID 1963586); further: nearly all actives have a fitted effect of over 45% in size; further: potency means the concentration at half of the fitted maximal effect
5-hydroxytryptamine receptor 2A (Homo sapiens), sequence (P28223 whole entry, looked up): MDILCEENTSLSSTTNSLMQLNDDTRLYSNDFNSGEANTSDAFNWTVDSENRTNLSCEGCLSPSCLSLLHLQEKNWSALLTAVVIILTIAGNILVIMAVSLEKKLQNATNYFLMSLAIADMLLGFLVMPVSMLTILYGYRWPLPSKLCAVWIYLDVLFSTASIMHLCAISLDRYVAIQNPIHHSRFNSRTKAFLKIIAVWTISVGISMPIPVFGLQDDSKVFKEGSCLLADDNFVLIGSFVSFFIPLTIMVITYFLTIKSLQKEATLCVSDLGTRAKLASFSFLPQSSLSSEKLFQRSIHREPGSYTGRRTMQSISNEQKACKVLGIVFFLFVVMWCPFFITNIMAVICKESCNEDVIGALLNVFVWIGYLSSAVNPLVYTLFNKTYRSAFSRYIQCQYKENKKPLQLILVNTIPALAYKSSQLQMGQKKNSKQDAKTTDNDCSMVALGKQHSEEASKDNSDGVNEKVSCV
How it was run: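 Antagonist-mode intracellular calcium assay: DOI (4 nM) added after 5 min compound pre-incubation at room temperature to dye-loaded HTR2A-CHO cells. Fluorescence followed for 3 min, sampled every second.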

[11] = target: 5-hydroxytryptamine receptor 2A (Homo sapiens) (UniProt P28223); experiment: 5-hydroxytryptamine receptor 2A (HTR2A) small molecule agonists, cell-based qHTS assay (AID 1963587); further: nearly all actives have a fitted effect of over 30% in size; further: potency means the concentration at half of the fitted maximal effect
How it was run: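 HTR2A-CHO cells, plated 18 h at 37 C/5% CO2, dye-loaded 1 h at 37 C; compounds in DMSO added by pin tool (agonist mode). Intracellular calcium flux read as kinetic fluorescence on FDSS over 2 min at 1 s intervals.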

[12] = target: Muscarinic acetylcholine receptor M1 (Homo sapiens) (UniProt P11229); experiment: Cholinergic receptor muscarinic 1 (CHRM1) small molecule agonists, cell-based qHTS assay (AID 1963589); further: nearly all actives have a fitted effect of over 35% in size
Muscarinic acetylcholine receptor M1 (Homo sapiens), sequence (P11229 whole entry, looked up): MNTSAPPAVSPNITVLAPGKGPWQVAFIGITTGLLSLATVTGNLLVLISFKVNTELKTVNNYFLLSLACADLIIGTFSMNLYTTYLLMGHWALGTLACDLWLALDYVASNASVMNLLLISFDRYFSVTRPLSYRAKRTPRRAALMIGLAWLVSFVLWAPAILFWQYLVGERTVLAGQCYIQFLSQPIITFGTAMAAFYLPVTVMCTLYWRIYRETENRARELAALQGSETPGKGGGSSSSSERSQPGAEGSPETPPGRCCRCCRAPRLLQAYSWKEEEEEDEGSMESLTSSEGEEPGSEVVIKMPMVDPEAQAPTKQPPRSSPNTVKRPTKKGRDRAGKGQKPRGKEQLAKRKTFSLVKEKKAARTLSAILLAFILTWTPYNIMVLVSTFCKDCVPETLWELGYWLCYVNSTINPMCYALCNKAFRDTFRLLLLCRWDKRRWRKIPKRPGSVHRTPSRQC
How it was run: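 CHO cells stably expressing human CHRM1, seeded 18 h at 37 C/5% CO2, dye-loaded 1 h at 37 C, then given compound in agonist mode; intracellular calcium fluorescence read kinetically at 1 s intervals. Fifteen concentrations, three independent runs.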

[13] = cAMP Responsive Elements (CRE) small molecule agonists, cell-based qHTS assay (AID 1963590)
How it was run: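 CRE-bla HEK 293T cells in DMEM with 10% dialyzed FBS, NEAA, pyruvate and 25 mM HEPES were plated 18 h at 37 C/5% CO2, then exposed to compounds in DMSO for 3 h before LiveBLAzer B/G FRET substrate addition.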

[14] = target: Beta-2 adrenergic receptor (Homo sapiens) (UniProt P07550); experiment: Adrenergic beta2 receptor (ADRB2) small molecule antagonists, cell-based qHTS assay (AID 1963592); further: nearly all actives have a fitted effect of over 50% in size; further: potency means the concentration at half of the fitted maximal effect
Beta-2 adrenergic receptor (Homo sapiens), sequence (P07550 whole entry, looked up): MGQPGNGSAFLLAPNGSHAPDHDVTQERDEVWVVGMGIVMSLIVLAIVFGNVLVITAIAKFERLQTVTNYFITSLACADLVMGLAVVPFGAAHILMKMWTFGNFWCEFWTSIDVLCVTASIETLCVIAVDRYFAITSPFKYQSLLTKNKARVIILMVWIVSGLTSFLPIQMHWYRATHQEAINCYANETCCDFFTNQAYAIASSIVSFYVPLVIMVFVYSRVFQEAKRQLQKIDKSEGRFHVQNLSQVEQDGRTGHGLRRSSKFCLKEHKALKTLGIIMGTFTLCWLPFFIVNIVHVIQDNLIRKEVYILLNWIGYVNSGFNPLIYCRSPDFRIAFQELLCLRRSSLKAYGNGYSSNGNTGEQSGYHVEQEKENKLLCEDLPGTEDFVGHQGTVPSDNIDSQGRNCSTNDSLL
How it was run: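 Cells (CHO, stable ADRB2 overexpression) incubated 18-20hr at 37C; compounds added from DMSO; agonist mix (1nM isoproterenol, 100uM IBMX, 25uM Ro-20-1724) added; 0.5hr RT; d2-cAMP and anti-cAMP-cryptate added; 1hr RT; 665/615 nm read.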

[15] = target: D(2) dopamine receptor (Homo sapiens) (UniProt P14416); experiment: Dopamine D2 receptor (DRD2) small molecule agonists, cell-based qHTS assay (AID 1963594); further: nearly all actives have a fitted effect of over 35% in size
D(2) dopamine receptor (Homo sapiens), sequence (P14416 whole entry, looked up): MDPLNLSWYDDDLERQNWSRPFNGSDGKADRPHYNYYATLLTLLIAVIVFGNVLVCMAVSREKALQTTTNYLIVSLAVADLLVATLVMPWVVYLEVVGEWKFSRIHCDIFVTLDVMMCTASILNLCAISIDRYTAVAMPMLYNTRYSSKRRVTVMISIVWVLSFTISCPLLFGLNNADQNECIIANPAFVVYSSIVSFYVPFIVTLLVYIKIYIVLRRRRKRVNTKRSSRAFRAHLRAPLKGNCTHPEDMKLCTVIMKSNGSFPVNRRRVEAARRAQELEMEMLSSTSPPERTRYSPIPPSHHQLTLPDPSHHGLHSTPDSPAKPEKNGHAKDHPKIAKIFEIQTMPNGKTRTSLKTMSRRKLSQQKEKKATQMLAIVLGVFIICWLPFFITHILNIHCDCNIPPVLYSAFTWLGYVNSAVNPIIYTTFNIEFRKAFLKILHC
How it was run: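 HEK293 cells stably expressing DRD2 were cultured 24 h at 37 C, then given Ro20-1724 (0.1 mM final) and compounds for 10 min at room temperature. NKH477 (200nM) was then added for 30 min. cAMP was read by HTRF.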

[16] = target: D(2) dopamine receptor (Homo sapiens) (UniProt P14416); experiment: Dopamine D2 receptor (DRD2) small molecule antagonists, cell-based qHTS assay (AID 1963595; active means well fitted inhibition curve with a large enough effect in the signal ratio in the repeat runs, with a control signal flat; the % refers to the signal ratio)
How it was run: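 HTRF cAMP read-out at 665 and 620 nm emission (340 nm excitation). Antagonist mode: compounds were tested against 12 nM quinpirole in DRD2-HEK293 cells, with 200 nM NKH477 raising cAMP and 0.1 mM Ro20-1724 blocking its breakdown.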

[17] = G protein-coupled receptor (GPCR) small molecule agonists, calcium flux assay: HEK293 wild type cell line counter screen (AID 1920065)
How it was run: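 Cells were plated and cultured 18 h at 37 C/5% CO2, then loaded with calcium dye for 1 h at 37 C. Compounds in DMSO were pin-transferred in agonist mode, and fluorescence (Ex/Em 480/540) was read kinetically for 3 min at 1 s intervals.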

[18] = cAMP Responsive Elements (CRE) small molecule antagonists, cell-based qHTS assay (AID 1963591; active means well fitted inhibition curve with a large enough effect in the signal ratio in the repeat runs, not every such curve was filed as active; the % refers to the signal ratio)
How it was run: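 CRE-bla HEK293T cells were plated 18 h at 37 °C/5% CO2, pinned with compound in DMSO, then stimulated with NKH477 at 0.25 uM final for 3 h. LiveBLAzer B/G FRET substrate was added and plates incubated 2 h at room temperature.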

[19] = target: Muscarinic acetylcholine receptor M1 (Homo sapiens) (UniProt P11229); experiment: Cholinergic receptor muscarinic 1 (CHRM1) small molecule antagonists, cell-based qHTS assay (AID 1963588); further: nearly all actives have a fitted effect of over 40% in size; further: potency means the concentration at half of the fitted maximal effect
How it was run: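 CHRM1-CHO calcium-flux assay, antagonist mode. Cells were seeded 18 h, dye-loaded 1 h at 37 C and given compound for 5 min at RT, then acetylcholine was added at 50nM. FDSS fluorescence was read 3 min; 15 concentrations, three runs.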

[20] = target: Beta-2 adrenergic receptor (Homo sapiens) (UniProt P07550); experiment: Adrenergic beta2 receptor (ADRB2) small molecule agonists, cell-based qHTS assay (AID 1963593);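 further: CHO cells stably overexpressing human ADRB2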
How it was run: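 CHO cells stably over-expressing ADRB2 were plated overnight at 37C, then dosed with compounds plus a stimulation mix containing 100uM IBMX and 25uM Ro-20-1724 for 0.5hr at room temperature. cAMP was measured by HTRF competition, 1hr.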

| Structure (SMILES) | Potency [1] | Potency [2] | outcome [3] | Potency [4] | Potency [5] | Potency [6] | Potency [7] | Potency [8] | Potency [9] | Potency [10] | Potency [11] | Potency [12] | Potency [13] | Potency [14] | Potency [15] | Potency [16] | outcome [17] | Potency [18] | Potency [19] | Potency [20] |
| --- | --- | --- | --- | --- | --- | --- | --- | --- | --- | --- | --- | --- | --- | --- | --- | --- | --- | --- | --- | --- |
| CNC(=O)c1ccccc1 | inactive | inactive | inactive | inactive | inactive | inactive | inactive | inactive | inactive | inactive | inactive | inactive | inactive | inactive | inactive | inactive | – | – | – | – |
| CC12CCC(CC1=O)C2(C)C (stereo unspecified) | inactive | – | inactive | – | inactive | inactive | inactive | – | inactive | – | – | – | inactive | inactive | inactive | inactive | inactive | inactive | – | – |
| COC(=O)CCc1ccc(OCC(O)CNC(C)C)cc1 (stereo unspecified) | inactive | inactive | inactive | inactive | inactive | inactive | inactive | inactive | inactive | – | – | – | inactive | 9.44 µM (active) | – | inactive | – | inactive | – | – |
| C[C@@H]1O[C@@H](O[C@@H]2[C@@H](O)[C@H](OCCc3ccc(O)c(O)c3)O[C@H](CO[C@@H]3O[C@H](CO)[C@@H](O)[C@H](O)[C@H]3O)[C@H]2OC(=O)/C=C/c2ccc(O)c(O)c2)[C@H](O)[C@H](O)[C@H]1O | inactive | inactive | – | inactive | inactive | inactive | inactive | – | inactive | – | inactive | – | inactive | – | – | inactive | inactive | inactive | inactive | – |
| CCCCCCCCCCCCCOP(=O)(O)O | inactive | inactive | – | inactive | inactive | inactive | – | – | – | inactive | inactive | inactive | inactive | inactive | inactive | inactive | inactive | inactive | inactive | inactive |
| Cc1cccc(Nc2ccncc2S(=O)(=O)NC(=O)NC(C)C)c1 | inactive | inactive | inactive | – | inactive | inactive | inactive | inactive | inactive | – | – | – | inactive | inactive | inactive | inactive | inactive | inactive | – | – |
| CN1CCN(C2=Nc3cc(F)ccc3Cc3ccccc32)CC1 | inactive | inactive | – | inactive | inactive | inactive | inactive | – | inactive | 0.0231 µM (active) | inactive | inactive | inactive | 29.8 µM (active) | – | inactive | inactive | inactive | – | – |
| CCCC(=O)c1cc(O)c(O)cc1O | – | inactive | inactive | inactive | inactive | – | inactive | – | – | inactive | 0.436 µM (active) | – | – | – | – | – | inactive | – | inactive | – |
| O=C(/C=C/c1ccccc1)OCCCc1ccccc1 | – | inactive | inactive | inactive | – | inactive | – | inactive | inactive | inactive | inactive | inactive | inactive | inactive | inactive | – | inactive | inactive | inactive | – |
| CC(=O)c1ccc(C(C)=O)cc1 | inactive | inactive | inactive | – | – | inactive | inactive | inactive | inactive | inactive | inactive | inactive | inactive | inactive | inactive | – | inactive | – | inactive | – |
| CCCCCCCC[Si](OCC)(OCC)OCC | inactive | – | – | inactive | inactive | inactive | inactive | inactive | inactive | inactive | – | inactive | inactive | inactive | inactive | inactive | inactive | inactive | inactive | – |
| CC1=C2[C@@H]([C@H](C)CC[C@H]2/C=C(\C)C(=O)O)[C@H](O)C1 | inactive | inactive | – | inactive | inactive | inactive | inactive | inactive | inactive | inactive | inactive | inactive | – | inactive | inactive | inactive | inactive | inactive | 0.0026 µM (active) | – |
| CCCCCCCCCCCCCC(=O)OCC(O)CO (stereo unspecified) | inactive | inactive | – | inactive | inactive | inactive | inactive | – | inactive | inactive | inactive | inactive | inactive | – | inactive | inactive | inactive | inactive | inactive | – |
| COc1ccc(C(=O)Nc2nc3ccccc3c(NCc3ccccc3)c2C#N)cc1 | inactive | inactive | – | inactive | inactive | – | inactive | inactive | inactive | inactive | inactive | inactive | – | – | inactive | inactive | inactive | – | inactive | – |
| CC(=O)Nc1ccc(C)c(Cl)c1 | inactive | – | inactive | – | – | inactive | inactive | inactive | inactive | – | inactive | inactive | inactive | inactive | inactive | inactive | inactive | inactive | inactive | – |
